# The supplement of paper PMC10981050
# “And” between values parts separate entries of the source, which are not always exact repeats. Equal entries are not always repeated. Structures can show the parent of a compound that is named as a salt.
# How the values were obtained:
# Assay in all cases: cell viability relative to vehicle control; higher = less cytotoxic
# Details in all cases: 10 µM
# K562 = system: K562
# Method in brief: (§1)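 Each screen used CRISPR-edited mutant and wild-type clones from four leukaemia lines. Compounds were acoustically dispensed at a single 10 µM dose, and CellTiter-Glo luminescence was read after 48 h with the supernatant first removed. Viability was analysed in Genedata Screener and given as percent of the on-plate vehicle control.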
# MARIMO = system: MARIMO
# Method in brief: as §1
# MOLM14 = system: MOLM14
# Method in brief: as §1
# OCI-AML2 = system: OCI-AML2
# Method in brief: as §1
SMILES,cell viability (K562; SRSF2 genotype: SRSF2 P95H/wt),cell viability (K562; SRSF2 genotype: SRSF2 wt/wt),cell viability (MARIMO; SRSF2 genotype: SRSF2 P95H/wt),cell viability (MARIMO; SRSF2 genotype: SRSF2 wt/wt),cell viability (MOLM14; SRSF2 genotype: SRSF2 P95H/wt),cell viability (MOLM14; SRSF2 genotype: SRSF2 wt/wt),cell viability (OCI-AML2; SRSF2 genotype: P95H/wt),cell viability (OCI-AML2; SRSF2 genotype: wt/wt)
CN1CCC(=C2c3ccccc3CCn3c(C=O)cnc32)CC1 [Alcaftadine],102% and 104%,100%,100%,94.7%,99.7%,99.4%,109%,97.4%
C[C@H](Oc1ccc(S(C)(=O)=O)cc1C(=O)N1CCN(c2ncc(C(F)(F)F)cc2F)CC1)C(F)(F)F,105% and 98.9%,95%,97.1%,107%,97.3%,105%,101%,104%
CC(C)c1cc(C(C)C)c(CC(=O)NS(=O)(=O)Oc2c(C(C)C)cccc2C(C)C)c(C(C)C)c1 [Avasimibe (CI-1011)],79.7% and 76.5%,64.5%,80.8%,92.2%,68.6%,78.6%,92.5%,84.8%
O=C(Nc1ccc(OC(F)(F)F)cc1)c1sccc1NCc1ccnc2ccccc12,44.9% and 48.7%,43.4%,49.2%,42.3%,39%,29.1%,24%,27.2%
C[C@H](CCC(=O)O)[C@H]1CC[C@H]2[C@@H]3[C@@H](O)C[C@@H]4C[C@H](O)CC[C@]4(C)[C@H]3CC[C@]12C [Ursodiol (Actigal Urso)],95.3% and 97.4%,96.6%,103%,98.9%,99.4%,100%,98.1%,99.7%
CCCN[C@H]1CCc2nc(N)sc2C1 [Pramipexole dihydrochloride monohydrate],102% and 83.9%,83%,78.1%,85.2%,66.5%,74.9%,88.2%,78.2%
O=C1C2=C(CCN(Cc3ccccc3)C2)N2CCN=C2N1Cc1ccc(C(F)(F)F)cc1,39% and 40.3%,34%,43%,36.9%,31.1%,34.1%,22.3%,22.3%
NCc1c[nH]c(=S)n1[C@H]1CCc2c(F)cc(F)cc2C1 [Nepicastat hydrochloride],100% and 97.2%,96.6%,92.2%,97.4%,88.4%,101%,101%,103%
COc1ccccc1S(=O)(=O)Nc1ccc2c(c1)CN(C)C(=O)N2,81.5% and 75.9%,76.5%,48.9%,46.6%,33.4%,34.5%,27.1%,40.2%
O=C1c2ccc(Nc3ccc(F)cc3F)cc2CCc2ccc(OC[C@H](O)CO)cc21 [Skepinone-L],84.7% and 79.7%,77.7%,91.7%,100%,104%,102%,77.2%,73.7%
CC(=O)Cc1cc(=O)c2c(C)cc(O)c([C@@H]3O[C@H](CO)[C@@H](O)[C@H](O)[C@H]3O)c2o1 [Aloesin],101% and 97.6%,102%,102%,104%,109%,101%,105%,105%
CCN[C@H]1CN(CCCOC)S(=O)(=O)c2sc(S(N)(=O)=O)cc21 [Brinzolamide],87.4% and 79.5%,85.7%,83.7%,88.2%,83.2%,86.5%,84.2%,90.2%
Cc1ccc(C(=O)Nc2cccc(C(F)(F)F)c2)cc1Nc1nc(-c2cccnc2)nc2c1cnn2C,65.9% and 77.9%,64.2%,46.1%,60.5%,91%,110%,87%,82.7%
C[C@@H](O)[C@H]1C(=O)N2C(C(=O)OCOC(=O)C(C)(C)C)=C(SC3CN(C4=NCCS4)C3)[C@H](C)[C@H]12 [Tebipenem pivoxil (L-084)],99.2% and 99.3%,90%,90.5%,84.3%,88.7%,95.2%,103%,97.2%
O=C(OC[C@H]1O[C@@H](OC(=O)c2cc(O)c(O)c(OC(=O)c3cc(O)c(O)c(O)c3)c2)[C@H](OC(=O)c2cc(O)c(O)c(OC(=O)c3cc(O)c(O)c(O)c3)c2)[C@@H](OC(=O)c2cc(O)c(O)c(OC(=O)c3cc(O)c(O)c(O)c3)c2)[C@@H]1OC(=O)c1cc(O)c(O)c(OC(=O)c2cc(O)c(O)c(O)c2)c1)c1cc(O)c(O)c(OC(=O)c2cc(O)c(O)c(O)c2)c1 [Tannic acid],96.5% and 87.2%,98.5%,98.7%,99.3%,89.6%,92.2%,106%,94.8%
COc1ccccc1N1CCN(CC(O)COc2cccc3ccccc23)CC1 (configuration not stated) [Naftopidil Dihydrochloride],75.2% and 86.7%,72.6%,57%,65.2%,58.4%,60.1%,71.4%,74.5%
C=C1CC2(O)OC3(CC2C(C)C)C(C)CCC13 (configuration not stated) [Curcumol],106% and 101%,102%,112%,107%,97.8%,108%,99.9%,102%
C[C@]12C=CC(=O)C=C1CC[C@@H]1[C@@H]2[C@@H](O)C[C@@]2(C)[C@H]1CC[C@]2(O)C(=O)CO [Prednisolone],105% and 98.9%,106%,101%,103%,98.5%,96.3%,91.1%,111%
CCCOC(C(=O)OC1CCN(C)CC1)(c1ccccc1)c1ccccc1 [Propiverine hydrochloride],80.6% and 87.8%,88.2%,68.5%,79.1%,75.2%,85.2%,72.1%,64.2%
Cn1c2ccccc2c2c3c(c4c5ccccc5n(CCC#N)c4c21)CNC3=O,104% and 99.7%,97.7%,85.5%,93.9%,42.6%,36.8%,62.8%,65.6%

SMILES,cell viability (K562; SRSF2 genotype: SRSF2 P95H/wt),cell viability (K562; SRSF2 genotype: SRSF2 wt/wt),cell viability (MARIMO; SRSF2 genotype: SRSF2 P95H/wt),cell viability (MARIMO; SRSF2 genotype: SRSF2 wt/wt),cell viability (MOLM14; SRSF2 genotype: SRSF2 P95H/wt),cell viability (MOLM14; SRSF2 genotype: SRSF2 wt/wt),cell viability (OCI-AML2; SRSF2 genotype: P95H/wt),cell viability (OCI-AML2; SRSF2 genotype: wt/wt)
CC1OC(OC2C(OC3CC4(C)C(CC(O)C5C(C6(C)CCC(C(C)(C)O)O6)CCC54C)C4(C)CCC(O)C(C)(C)C34)OC(CO)C(O)C2O)C(O)C(O)C1O (configuration not stated) [Pseudoginsenoside F11],107% and 104%,111%,107%,103%,113%,108%,103%,98.4%
Cc1cc2c(F)c(Oc3ncnn4cc(OC[C@@H](C)OC(=O)[C@H](C)N)c(C)c34)ccc2[nH]1,89.4% and 85.9%,82%,93.5%,104%,82%,87.4%,78.8%,81.5%
O=C(NCc1cccc(O)c1)Nc1nc(-c2ccncc2)cs1,92% and 95.8%,106%,65.6%,85.8%,25.3%,60.8%,18.8%,27.6%
O=C(O)C=Cc1cccc(O)c1 [3-Hydroxycinnamic acid],106% and 93.7%,97.5%,86.6%,97.3%,87.9%,93.2%,91.4%,94.3%
Cc1cnc(C(=O)NCCc2ccc(S(=O)(=O)NC(=O)NC3CCCCC3)cc2)cn1 [Glipizide (Glucotrol)],93.8% and 94.9%,91.6%,90.9%,104%,94.3%,92.5%,96.6%,97.4%
COc1ccc([C@]2(C#N)CC[C@@H](C(=O)O)CC2)cc1OC1CCCC1,96.5% and 91.9%,99.1%,93.8%,110%,94.8%,100%,95.6%,102%
O=C(/C=C/c1ccc(O)c2c1[C@H](C(=O)O)[C@@H](c1ccc(O)c(O)c1)O2)O[C@H](Cc1ccc(O)c(O)c1)C(=O)O [Lithospermic acid],96.8% and 101%,96%,97.9%,88.7%,104%,99.9%,88.6%,97.6%
CCOCc1nc2c(N)nc3ccccc3c2n1CC(C)(C)O [Resiquimod],94.5% and 96%,92.3%,86%,87.6%,97.1%,96.1%,95.8%,98.8%
O=C(Oc1cccc(F)c1OC(=O)c1cccc(O)c1)c1cccc(O)c1,92.4% and 99.5%,94.9%,68.8%,88.4%,78.4%,80.3%,92.6%,82.4%
CO[C@@H]1[C@@H](OC)[C@H](C)[C@@](O)(CC(=O)O)O[C@H]1[C@H](C)[C@H]1O[C@@]2(CC[C@@](C)([C@H]3CC[C@@](C)([C@@H]4O[C@@H]([C@H]5O[C@](C)(O)[C@H](C)C[C@@H]5C)C[C@@H]4O[C@@H]4C[C@H](OC)[C@@H](OC)[C@H](C)O4)O3)O2)C[C@H](O)[C@H]1C [Maduramycin Ammonium],3.55% and 4.75%,8.25%,22.7%,17.7%,25.6%,22.5%,1.54%,8.79%
O=C(O)c1cc2cccc([N+](=O)[O-])c2[nH]1,103% and 105%,103%,98.9%,107%,106%,101%,111%,111%
CC(C)c1ccc(NC(=O)Cn2cnc3c2c(=O)n(C)c(=O)n3C)cc1,88.2% and 87.9%,94.4%,91%,96.1%,95.1%,96.2%,87.5%,91%
Cn1cc(-c2ccc3ncc(Cc4ccc5ncccc5c4)n3n2)cn1,108% and 96.6%,98%,102%,101%,87.7%,101%,72.5%,79.3%
"CN1CCN(c2ccc3nc(-c4c(N)c5c(F)cccc5[nH]c4=O)[nH]c3c2)CC1 [Dovitinib (TKI-258, CHIR-258)]",59.5% and 69.8%,57.1%,22.1%,32.9%,2.27%,0.38%,3.02%,6.09%
O=C1c2cccc(O)c2C(=O)c2c(O)cc(CO)cc21 [Aloe-emodin],92.1% and 94.9%,83.3%,95.1%,94.8%,92.4%,95.5%,82.5%,76.4%
COc1cc(N)c(Cl)cc1C(=O)NC1CCN(CCCOc2ccc(F)cc2)CC1OC (configuration not stated) [Cisapride hydrate],93.4% and 92.3%,95.5%,93.3%,105%,99.8%,102%,105%,99.8%
COC1C(O)C(O)C(O)C(O)C1O (configuration not stated) [Sequoyitol],102% and 107%,110%,110%,99.1%,105%,109%,99.7%,106%
Cc1ccc(C)c(OCCCC(C)(C)C(=O)O)c1 [Gemfibrozil (Lopid)],108% and 109%,108%,107%,106%,106%,109%,106%,110%
CNC(=O)[C@H](Cc1ccccc1)NC(=O)[C@H](CC(C)C)[C@H](CSc1cccs1)C(=O)NO [Batimastat (BB-94)],91.3% and 94.3%,75%,79%,96.8%,89.4%,98.5%,115%,114%
